# Screening results as filed in PubChem BioAssay.
# N-glyco inh: blocks N-linked glycosylation in D54 reporter cells | D54 ERlucT glycosylation luciferase reporter, 24 h; percent of 100 nM tunicamycin response | reporter increase, % at 12.5 µM | 0.23% of 360,000 active | AID 588692;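 active = mean luciferase reporter signal, scaled so untreated is 0 and the glycosylation-blocking control 100, at or above a set limit in every replicate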;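 note: luciferase carries N-glycosylation sites so blocking glycosylation raises the light; 0% = median of neutral control wells and 100% = median of 100 nM tunicamycin wells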
# ALR inh: blocks human ALR sulfhydryl oxidase activity; purified ALR, DTT oxidation, H2O2 HRP-luminol luminescence; inhibition, % (test concentration not listed); 3.8% of 290,000 active; P55789; AID 485317;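 active = mean replicate inhibition above about 79%, with every replicate also reaching it, limit read from the data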
# Target sequence (P55789 whole entry, looked up): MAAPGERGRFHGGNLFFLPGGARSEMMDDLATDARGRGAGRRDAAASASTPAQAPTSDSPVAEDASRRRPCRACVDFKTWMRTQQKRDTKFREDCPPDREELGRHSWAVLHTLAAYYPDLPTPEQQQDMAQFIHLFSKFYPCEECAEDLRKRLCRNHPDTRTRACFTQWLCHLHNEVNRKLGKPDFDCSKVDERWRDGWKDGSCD
# CDK5 inh: blocks human CDK5/p35 kinase activity. Recombinant CDK5/p35, ADP-Glo luminescence, 60 min. 0.01% of 330,000 active. inhibition, % at 10 µM. Q00535+Q15078. AID 488839;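 active = highest replicate inhibition of at least 50% and at least 75% of replicates reaching 50%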;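 note: plate controls were DMSO neutral control for no effect and GW8510 at 10 µM for full effect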
# NSD2 HMT inh: NSD2 (human) methyltransferase inhibition; NSD2 peptide methylation, AlphaScreen, 120 min; inhibition, % at 12.5 µM; O96028; AID 743445; 0.54% of 310,000 active; in the data active = inhibition above about 50%
# CASP6 VEID inh: blocks human caspase-6 cleavage activity; 0.53% of 350,000 active; inhibition, % at 12.5 µM; purified caspase-6, Z-VEID-R110 cleavage fluorescence;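 active = mean inhibition across replicates at least about 35%, with every replicate also reaching that limit, limit read from the data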;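 note: 0% = median of neutral control wells and 100% = no fluorescence left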
# Target sequence (P55212 24-179 limits assumed): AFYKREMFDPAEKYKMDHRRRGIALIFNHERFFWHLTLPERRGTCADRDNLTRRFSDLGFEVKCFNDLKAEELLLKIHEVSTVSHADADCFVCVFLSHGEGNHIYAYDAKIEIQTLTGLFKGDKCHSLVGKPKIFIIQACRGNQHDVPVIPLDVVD
# Target sequence (P55212 194-293 limits assumed): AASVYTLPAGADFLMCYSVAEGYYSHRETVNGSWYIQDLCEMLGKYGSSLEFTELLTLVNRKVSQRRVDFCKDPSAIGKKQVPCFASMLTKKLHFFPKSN
# SUMO Mot1 rescue: inhibitors of SUMOylation pathway: yeast Mot1-301 growth rescue. 1% of 320,000 active. growth rescue, % at 18.8 µM. S. cerevisiae Mot1-301 growth rescue, ATP luminescence, 38.5C; percent above DMSO median, 100 means doubled;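 active = every valid replicate shows activation above 250% relative to neutral control wells; inactive = the rest, any valid replicate at or below 250%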;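 note: OY570 slx delta 5 strain wells were the positive control but not used for scaling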
# Starred values were filed as active, the others as inactive; nt = no result given. Rows were chosen to be rich in hits. Some 3.9% of all compounds tested hit in one or more screens of this group.
SMILES,N-glyco inh,ALR inh,CDK5 inh,NSD2 HMT inh,CASP6 VEID inh,SUMO Mot1 rescue
COc1cc(/C=N/NC(=O)C(C)n2nnc3ccccc32)ccc1O (configuration not stated),1,97*,-1,4,nt,-5
Nc1ccc2nc(-c3ccccn3)[nH]c2c1,1,nt,0,-2,nt,7
Cc1cc(C(=O)Nc2ccc3c(c2)C(=O)N(C)[C@H]2CC[C@@H](CC(=O)N[C@H](C)c4ccccc4)O[C@@H]2CO3)no1,nt,nt,nt,nt,-1,nt
COc1ccc(CCNC(=O)c2c[nH]c3ccccc3c2=O)cc1OC,3,0,1,-3,nt,-10
O=C(Cn1c2ccc(F)cc2c2nc3n(c(=O)c21)CCS3)NC1CCCC1,0,-5,0,0,52*,-20
Cc1ccc(-c2ccc(CCC(=O)O)n2NC(=O)c2cccs2)cc1,-1,99*,-2,24,nt,108
C[C@H](NC(=O)[C@H]1[C@H](CO)[C@H]2Cn3c(ccc(-c4cccc(F)c4)c3=O)[C@H]2N1C)c1ccccc1,nt,nt,nt,nt,1,nt
Cc1nc2ccc(C(=O)O)cc2c2c1CC(C)S2 (configuration not stated),0,100*,-2,nt,nt,-8
O=C(COC(=O)c1ccc(S(=O)(=O)NCc2ccco2)cc1)Nc1ccc(Cl)cn1,1,3,0,1,46*,-2
O=C(c1cccc(-c2ccc(O)cc2)c1)N1CCOCC1,1,99*,-2,0,nt,3
C/C(N)=C(/C#N)C(=O)CN1C(=O)NC(Cc2c[nH]c3ccccc23)C1=O (configuration not stated),0,nt,1,0,48*,7
CC(CCc1ccccc1)NC(=O)CN1CCSc2ccccc21 (configuration not stated),-2,99*,2,4,-1,nt
COc1cc(/C=C2/C(=N)N3C(c4ccccc4)=CSC3=NC2=O)ccc1OCC(=O)O,3,99*,0,7,24,nt
COc1cc(/C=C/C(=O)OCC(=O)Nc2ccc3c(c2)OCCO3)ccc1O,1,81*,1,-1,nt,-11
OC[C@@H]1[C@H](c2ccc(-c3cccnc3)cc2)[C@H]2CN(CC3CCOCC3)CCCCN12,nt,nt,nt,nt,-1,nt
COc1ccc(N2CCN(C(=O)CCNC(=O)c3ccc(C(C)(C)C)cc3)CC2)cc1,0,86*,-3,2,1,2
Cc1cc(C)n(CCc2nc(-c3ccc(C)o3)cs2)n1,1,95*,0,-2,nt,-15
COc1ccc(C#Cc2ccc([C@H]3[C@@H](CO)N4CCCCN(Cc5ccncc5)C[C@H]34)cc2)cc1,nt,nt,nt,nt,-2,nt
O=C1/C(=C/c2cccc([N+](=O)[O-])c2)Oc2cc(O)ccc21,3,5,-1,0,1,-2
CCOc1cc(/C=N/NC(=O)c2nn(C)cc2Br)ccc1OCc1ccccc1,-2,-3,1,-1,nt,-1
COC(=O)c1ccccc1NC(=O)Cn1c(CCC(=O)O)ccc1-c1cccs1,-2,32,0,3,nt,-5
CC(C)(C)C1CCC2(CC1)NC(=S)N(c1ccccc1)N2 (configuration not stated),3,-5,0,-9,nt,302*
Cc1cc(N(C)C)ccc1N=Nc1ccc(N)cc1,-12,45,2,33,1,17
CC12CCC(C(=O)NNc3ccccc3)(C(=O)C1=O)C2(C)C (configuration not stated),2,98*,0,-1,-1,-9
C=CCn1c(C(C)NC(=O)c2ccccc2)n[nH]c1=S (configuration not stated),1,44,-1,-5,nt,1
SMILES,N-glyco inh,ALR inh,CDK5 inh,NSD2 HMT inh,CASP6 VEID inh,SUMO Mot1 rescue
O=C(NCc1ccccc1)c1sc(=S)n2c1[nH]c(=O)c1ccccc12,2,98*,-3,17,nt,-14
Cc1cc(C)nc(N2CCN(S(=O)(=O)c3ccc(F)cc3)CC2)n1,-1,nt,-1,-7,38*,-7
COc1ccc(NC(=O)CSc2nc(O)cc(=O)n2-c2ccccc2)cc1,1,99*,0,-2,8,10
CC(=O)Oc1cc(O)c2c(c1)OC(c1ccc(OC(C)=O)c(OC(C)=O)c1)C(OC(C)=O)C2=O (configuration not stated),1,89*,1,9,nt,-3
COc1ccc(C(=O)/C=C/c2ccc3c(c2)OCCO3)cc1,2,95*,1,1,-1,-10
O=[N+]([O-])c1cccc(C(=Nc2ccc(Cl)cc2)NO)c1,-2,85*,-1,3,nt,-5
CNC[C@H]1OCCCC[C@H](C)Oc2ccc(NC(=O)c3ccccc3)cc2C(=O)N([C@H](C)CO)C[C@@H]1C,nt,nt,nt,nt,-5,nt
CC(C)C#Cc1cnc2c(c1)C(=O)N([C@H](C)CO)C[C@H](C)[C@@H](CN(C)Cc1cccc(F)c1)O2,nt,nt,nt,nt,-1,nt
COc1ccc(Cn2cnc3c(N)c(C)c(C)cc32)cc1,0,60,0,3,-1,-6
Cc1ccc(C2C(/C=C3/SC(=S)NC3=O)=C(c3cccs3)Oc3ccccc32)cc1 (configuration not stated),-3,99*,-1,4,2,3
CC(CCc1ccccc1)NC(=O)CN1CCOc2ccccc21 (configuration not stated),-1,98*,0,nt,1,-13
CO[C@H]1CN(C)C(=O)c2cc(NC(C)=O)ccc2OC[C@H](C)N(Cc2cncnc2)C[C@@H]1C,nt,nt,nt,nt,1,nt
Cc1ccc2nc(N3C(=O)C(O)=C(C(=O)c4ccc(C)o4)C3c3ccco3)sc2c1 (configuration not stated),0,2,0,2,48*,190
O=C(Nc1ccc2c(c1)[C@H]1C[C@H](CC(=O)N3CCCCC3)O[C@@H](CO)[C@H]1O2)Nc1ccccc1F,nt,nt,nt,nt,36*,nt
CC(C)Oc1ccc(CN=C(N)N=C(N)N)cc1Cl,2,-24,2,-1,-1,5
Cc1cc(C)nc(Sc2c(C)n[nH]c2C)n1,2,3,-1,nt,3,-19
COc1ccccc1-c1cc(-c2ccc(O)cc2)nc(N)c1C#N,12,96*,3,-7,7,-6
COc1ccccc1CC(=O)Nc1ccccc1C(=O)O,2,1,-2,-3,nt,2
COc1cc2[nH]c3c(N4CCN(c5ccccn5)CC4)ncnc3c2cc1OC,0,99*,-1,nt,nt,4
O=C1CCCC/C1=N\Nc1ccc(OCc2ccccc2)cc1,0,99*,0,1,6,32
COc1ccc(-c2cnc(SCC(=O)Nc3ccc4c(c3)OCO4)n2Cc2ccco2)cc1,-4,nt,-2,1,nt,nt
C[C@H]1C=C(C(=O)N2CCN(Cc3ccccc3)CC2)O[C@@H](OCc2ccc(CO)cc2)C1,nt,nt,nt,nt,1,nt
